Source: PubChem BioAssay (NCATS)
Records with an inconclusive call do not appear. Values without a mark were called inactive. The call rests on the fitted dose curve; in most records, active means well fitted curve in either direction with a large enough effect (not every such curve was filed as active); inconclusive means small, poorly fitted or top-dose-only effect, or another doubt; inactive means flat fitted curve, though single readings scatter.

experiment: AP1 Signaling Pathway (AID 357); conditions: ME-180 (cervical carcinoma) AP-1-bla reporter, EGF-induced, beta-lactamase ratio, 5 h; at 17.2 µM (top of the series) unless noted;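 further: ME-180 reporter cells stimulated with EGF at its EC50 level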
Method in brief: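 AP-1-bla ME-180 cells, Opti-MEM + 0.5% dialyzed FBS, plated overnight 37 °C. Cpd titration + EC50 EGF, 5 h 37 °C. CCF4 2.5 h RT; ex 405, em 460/530 ratio → %activity, AC50.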
On the % scale 0 is the no-effect control and ±100 the full control effect.

SMILES | activity change, negative = inhibition
COc1cc(-c2nn3c(-c4cccnc4)nnc3s2)cc(OC)c1OC | -0.374%
Cc1ccc(Cn2ncc3c(N4CCN(Cc5ccc(Cl)cc5)CC4)ncnc32)cc1 | -8.19%
CCN1CCc2c(C#N)c(N3CCOCC3)nc(NCc3ccccc3)c2C1 | 1.6%
CCOC(=O)C(O)(C1C(=O)CC(C)(C)CC1=O)C(F)(F)F (stereo not given) | 10.7%
O=c1c2c3c(sc2n2cnnc2n1Cc1ccccc1)CN(Cc1ccccc1)CC3 | 0.127%
CCCCCCCCCC(=O)N[C@@H](CN1CCOCC1)[C@@H](O)c1ccccc1 | 5.88% [at 38 µM]
COc1ccc(CN(C#N)c2nc(SC)nc(N(C)C)n2)cc1 | -3.69%
CC1(C)Cc2c(C#N)c(NCC3CCCO3)nc(-c3ccco3)c2CO1 (stereo not given) | -9.98%
CCC1(C)Cc2c(sc3c2c(=O)n(C)c2nnc(SCC(=O)c4ccc(Cl)cc4)n32)CO1 (stereo not given) | -5.39%
COC(=O)NCC12CC3CC(C1)CC(CNC(=O)OC)(C3)C2 | 3.64%
COCCCNC(=O)c1c(N)n(/N=C/c2cccs2)c2nc3ccccc3nc12 | 24.9%
N#Cc1nc(COc2ccc(Cl)cc2)oc1N1CCN(Cc2ccccc2)CC1 | -16.3%
CN(C)CCCO[C@H]1[C@H]([C@H](O)CO)O[C@H]2OC(C)(C)O[C@@H]21 | 6.88% [at 38 µM]
CCOC(=O)c1[nH]c2ccc(OC)cc2c1NC(=O)CCN1CCN(Cc2ccccc2)CC1 | -6.55%
Cc1ccc(NC(=O)CSC2=C(C#N)C(c3ccco3)C3=C(CCCC3=O)N2)cc1 (stereo not given) | -26.3%
COc1ccccc1-c1nnc2n1N=C(c1ccc(O)c(O)c1)CS2 | 10.7%
CCCSc1nnc2n(C)c(=O)c3c4c(sc3n12)CCC4 | -1.82%
COc1ccc(OC)c(NS(=O)(=O)c2ccc(N3CCCC3=O)cc2)c1 | 18.1%
COc1ccc(-c2nn3c(COc4ccccc4)nnc3s2)cc1OC | -9.35%
Nc1c(C(=O)NCC2CCCO2)c2nc3ccccc3nc2n1/N=C/c1ccncc1 (stereo not given) | -7.06%

SMILES | activity change, negative = inhibition
CC[C@H]1OC(=O)C[C@@H](O)[C@H](C)[C@@H](O[C@@H]2O[C@H](C)C[C@H](N(C)C)[C@H]2O)[C@@H](CC=O)C[C@@H](C)C(=O)C=C[C@]2(C)O[C@H]2[C@@H]1C | 1.65%
CCOC(=O)C(C)Sc1nc(-c2cccs2)ccc1C#N (stereo not given) | 7.21%
COc1ccccc1C(=O)N1CCN(Cc2ccc3c(c2)OCO3)CC1 | -11.7%
CCCn1c(SCC#N)nc2c(c1=O)C1(CCCC1)Cc1ccccc1-2 | 13.8%
CCC(=O)Oc1ccc(C(CC)C(CC)c2ccc(OC(=O)CC)cc2)cc1 (stereo not given) | -8.93%
COc1cccc(CNc2ncc(Br)cc2Br)c1O | -6.72%
N#C/C(C(=O)NCc1ccco1)=C1/SC(Cc2ccc(Cl)cc2)C(=O)N1c1ccccc1 (stereo not given) | -16.2%
CCCCCCc1cc2cc(-c3nnc(-c4ccccc4O)o3)c(=O)oc2cc1O | -3.45%
CCCN(CCC)C(=O)CC(c1ccc(F)cc1)c1ccco1 (stereo not given) | 13%
COc1ccc(CCCNC(=O)CC#N)cc1OC | 13.8%
CC(=O)Nc1ccc(-c2cc3ccccc3o2)cc1 | -10.3%
CCCCCCCCCCCCCCCCCC(=O)NC[C@@H](COP(=O)([O-])OCC[N+](C)(C)C)OCC | -12.5% [at 38 µM]
Nc1nc2n(n1)C(c1cccs1)CC(c1ccc(F)cc1)N2 (stereo not given) | 5.72%
COC(=O)CSc1nc(-c2cccs2)ccc1C#N | -2.59%
CC(C)C1C(C#N)=C(N)Oc2n[nH]c(C(C)(C)C)c21 (stereo not given) | -20.9%
CCOC(=O)c1c2c(c(=S)n(-c3ccccc3)c1N)CCC2 | -21.8%
CN1CCN(C(=O)CSc2nc(-c3cccs3)ccc2C#N)CC1 | -11%
c1ccc2c(c1)CCOC2CNCCCN1CCCCC1 (stereo not given) | -0.837%
CCCCn1c(O)c(C=NCCCN(C)C)c(=O)[nH]c1=O | -1.31%
CN(C)CCCOC(=O)c1ccc(Cl)cc1Cl | 13.3%
